Assay results from PubChem BioAssay (EPA / NIEHS).
Activity calls are given as the source filed them. The calls were made as follows: active = hit-call score of the fitted dose curve at least 0.9, where 1 is the maximum; inactive = score below 0.9.

How the values were obtained:
[1] = read-out: Matrix Metallopeptidase 1 (MMP1), MMP1 (gene 4312); assay: BSK_BE3C_MMP1: BioMAP Diversity Plus: BE3C Assay for Matrix Metallopeptidase 1 (MMP1) Biomarker Activity (AID 2283024); conditions: primary human bronchial epithelial cells; actives raise or lower the signal
In short: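 In this multiplexed primary-cell system, human bronchial epithelium received chemicals for 24 h before an ELISA for MMP1. Values reflect bidirectional fits normalised to the DMSO baseline.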

[2] = BSK_3C_Vis: BioMAP Diversity Plus: 3C Assay for Morphology Visualization (AID 2283025); conditions: primary human endothelial cells (HUVEC);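 also: fitted both ways so gain or loss versus DMSO counts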;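 as to AC50: light microscopy image of cell morphology used as background control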
In short: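 Light-microscopy morphology readout, 24 h exposure, human primary umbilical vein endothelium; analysed relative to DMSO with bidirectional fitting.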

[3] = read-out: Pselectin, SELP (gene 6403); assay: BSK_4H_Pselectin: BioMAP Diversity Plus: 4H Assay for Pselectin Biomarker Activity (AID 2283026); conditions: primary human endothelial cells (HUVEC); actives raise or lower the signal
In short: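 Bidirectional fits against DMSO gave the endpoint. Cells: primary human umbilical vein endothelium, chemical-treated for 24 h before ELISA detection of P-selectin.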

[4] = BSK_4H_SRB: Viability Assessment in the BioMAP Diversity Plus: 4H Assay (AID 2283027); conditions: primary human endothelial cells (HUVEC);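 also: cells exposed to compound for 24 h before staining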;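 as to AC50: curves fitted both ways versus DMSO so AC50 may be loss or gain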
In short: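 Cytotoxicity readout: sulforhodamine B (0.1%) staining of total protein after 10% TCA fixation, measured at 560 nm in human umbilical vein endothelium at 24 h. DMSO set the baseline; fitting was bidirectional.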

[5] = BSK_BE3C_SRB: Viability Assessment in the BioMAP Diversity Plus: BE3C Assay (AID 2283028); conditions: primary human bronchial epithelial cells;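 as to AC50: fitted both ways so AC50 may mark signal gain or loss versus DMSO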
In short: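 Cytotoxicity read-out: SRB (0.1%) staining of TCA-fixed (10%) human lung bronchial epithelial cells, absorbance 560 nm, 24 h post-dosing. Curves fitted both directions relative to DMSO.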

[6] = read-out: Thrombomodulin, THBD (gene 7056); assay: BSK_3C_Thrombomodulin: BioMAP Diversity Plus: 3C Assay for Thrombomodulin Biomarker Activity (AID 2283029); conditions: primary human endothelial cells (HUVEC); actives raise or lower the signal
In short: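 In a multiplexed primary-cell system, human umbilical vein endothelium received chemical and was assayed 24 h later for thrombomodulin by ELISA. Parallel cultures were SRB-stained (0.1% SRB after 10% TCA fixation, read at 560 nm) to flag cytotoxicity.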

[7] = read-out: Urokinase-type plasminogen activator receptor (uPAR), PLAUR (gene 5329); assay: BSK_4H_uPAR: BioMAP Diversity Plus: 4H Assay for Urokinase-type plasminogen activator receptor (uPAR) Biomarker Activity (AID 2283030); conditions: primary human endothelial cells (HUVEC); actives raise or lower the signal
In short: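 uPAR level read by ELISA on HUVEC cultures (BioMAP 4H) 24 h post-dosing, analyzed for gain or loss relative to DMSO. Parallel SRB staining assessed overt cytotoxicity.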

[8] = read-out: Vascular endothelial growth factor receptor 2 (Homo sapiens) (UniProt P35968); assay: BSK_4H_VEGFRII: BioMAP Diversity Plus: 4H Assay for Vascular endothelial growth factor receptor 2 (VEGFR2) Biomarker Activity (AID 2283031); conditions: primary human endothelial cells (HUVEC); actives raise or lower the signal
In short: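 Measured by ELISA after 24 h of compound treatment: VEGFR2 on primary human umbilical vein endothelial cells, fitted in both directions relative to DMSO. Parallel cultures received SRB staining (560 nm) for overt cytotoxicity.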

[9] = read-out: Human Leukocyte Antigen - DR isotype (HLADR), HLA-DRA (gene 3122); assay: BSK_BE3C_HLADR: BioMAP Diversity Plus: BE3C Assay for Human Leukocyte Antigen - DR isotype (HLADR) Biomarker Activity (AID 2283032); conditions: primary human bronchial epithelial cells; actives raise or lower the signal
In short: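 BioMAP BE3C format: human bronchial epithelium, 24 h compound treatment, ELISA detection of HLA-DR, with bidirectional analysis relative to DMSO.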

[10] = read-out: Vascular cell adhesion molecule 1 (VCAM1), VCAM1 (gene 7412); assay: BSK_4H_VCAM1: BioMAP Diversity Plus: 4H Assay for Vascular cell adhesion molecule 1 (VCAM1) Biomarker Activity (AID 2283033); conditions: primary human endothelial cells (HUVEC); actives raise or lower the signal
In short: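 In this human endothelial (HUVEC) system, biomarker ELISA was run 24 h after compound addition, and total protein in parallel wells was assessed by SRB at 560 nm; DMSO served as negative control.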

[11] = read-out: Interferon-gamma inducible Protein 10 (IP10), CXCL10 (gene 3627); assay: BSK_BE3C_IP10: BioMAP Diversity Plus: BE3C Assay for Interferon-gamma inducible Protein 10 (IP10) Biomarker Activity (AID 2283034); conditions: primary human bronchial epithelial cells; actives raise or lower the signal
In short: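 BE3C cells (human bronchial epithelial, primary); 24 h exposure; ELISA for IP-10; DMSO-referenced bidirectional fit.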

[12] = read-out: Monokine induced gamma interferon (MIG), CXCL9 (gene 4283); assay: BSK_BE3C_MIG: BioMAP Diversity Plus: BE3C Assay for Monokine induced gamma interferon (MIG) Biomarker Activity (AID 2283035); conditions: primary human bronchial epithelial cells; actives raise or lower the signal
In short: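 hu bronchial epithelial 1° cells, 24 h cpd; MIG by ELISA; bidirectional fit, DMSO = baseline.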

[13] = read-out: Transforming growth factor beta 1 (TGFb1), TGFB1 (gene 7040); assay: BSK_BE3C_TGFb1: BioMAP Diversity Plus: BE3C Assay for Transforming growth factor beta 1 (TGFb1) Biomarker Activity (AID 2283036;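 also: TGF-b1 protein level measured by ELISA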); conditions: primary human bronchial epithelial cells; actives raise or lower the signal
In short: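 TGF-b1 measured via ELISA, 24 h after chemical dosing of human bronchial epithelial cells (BE3C). Overt cytotoxicity assessed in parallel by SRB (0.1%, TCA-fixed, 560 nm); analysis bidirectional relative to DMSO.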

[14] = read-out: Plasminogen activator inhibitor-1 (PAI1), SERPINE1 (gene 5054); assay: BSK_BE3C_PAI1: BioMAP Diversity Plus: BE3C Assay for Plasminogen activator inhibitor-1 (PAI1) Biomarker Activity (AID 2283037); conditions: primary human bronchial epithelial cells; actives raise or lower the signal
In short: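 In this multiplexed primary-cell system, bronchial epithelial cells receive test chemical and are sampled at 24 h. PAI-1 is read by ELISA, with DMSO serving as negative control for bidirectional fitting.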

[15] = read-out: urokinase plasminogen activator (uPA), PLAU (gene 5328); assay: BSK_BE3C_uPA: BioMAP Diversity Plus: BE3C Assay for urokinase plasminogen activator (uPA) Biomarker Activity (AID 2283038); conditions: primary human bronchial epithelial cells; actives raise or lower the signal
In short: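 ELISA for uPA on human primary bronchial epithelial cultures 24 h post-treatment, gain or loss against DMSO. Parallel SRB staining (0.1% after 10% TCA fixation, 560 nm) assessed overt cytotoxicity.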

[16] = read-out: Urokinase-type plasminogen activator receptor (uPAR), PLAUR (gene 5329); assay: BSK_BE3C_uPAR: BioMAP Diversity Plus: BE3C Assay for Urokinase-type plasminogen activator receptor (uPAR) Biomarker Activity (AID 2283039); conditions: primary human bronchial epithelial cells; actives raise or lower the signal
In short: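 Chemically treated human bronchial epithelial cells (lung primary) are assayed for uPAR by ELISA after 24 h, with data fitted in both directions using DMSO as negative control.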

[17] = read-out: Interleukin-6 (IL6), IL6 (gene 3569); assay: BSK_CASM3C_IL6: BioMAP Diversity Plus: CASM3C Assay for Interleukin-6 (IL6) Biomarker Activity for (AID 2283040); conditions: primary human coronary artery smooth muscle cells; actives raise or lower the signal
[18] = read-out: Tissue plasminogen activator (tPA), PLAT (gene 5327); assay: BSK_BE3C_tPA: BioMAP Diversity Plus: BE3C Assay for Tissue plasminogen activator (tPA) Biomarker Activity (AID 2283041); conditions: primary human bronchial epithelial cells; actives raise or lower the signal
In short: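 Using human lung primary bronchial epithelial cells, tPA was measured by ELISA 24 h after dosing; data fitted relative to DMSO.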

[19] = read-out: Interleukin-8 (IL8), CXCL8 (gene 3576); assay: BSK_CASM3C_IL8: BioMAP Diversity Plus: CASM3C Assay for Interleukin-8 (IL8) Biomarker Activity (AID 2283042); conditions: primary human coronary artery smooth muscle cells; actives raise or lower the signal;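 also: IL-8 protein level quantified by ELISA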
[20] = read-out: Human Leukocyte Antigen - DR isotype (HLADR), HLA-DRA (gene 3122); assay: BSK_CASM3C_HLADR: BioMAP Diversity Plus: CASM3C Assay for Human Leukocyte Antigen - DR isotype (HLADR) Biomarker Activity (AID 2283043); conditions: primary human coronary artery smooth muscle cells; actives raise or lower the signal;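 also: cell-surface HLA-DR protein level quantified by ELISA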

Measured: AC50

C=CCc1ccc2c(c1)OCO2
inactive: [1] | [2] | [3] | [4] | [5] | [6] | [7] | [8] | [9] | [10] | [11] | [12] | [13] | [14] | [15] | [16] | [17] | [18] | [19] | [20]

Clc1ccccc1Cl
inactive: [1] | [2] | [3] | [4] | [5] | [6] | [7] | [8] | [9] | [10] | [11] | [12] | [13] | [14] | [15] | [16] | [17] | [18] | [19] | [20]

CC(C)(O)c1cnn2c(-c3ccc(F)c(-c4c(F)cccc4C#N)c3)cnc2n1
active: [2] 37.5 µM | [3] 36.2 µM | [4] 28.9 µM | [5] 29.6 µM | [6] 22.7 µM | [9] 36.5 µM | [11] 31.7 µM | [12] 36.9 µM | [14] 32.1 µM | [15] 30.2 µM | [16] 36.5 µM | [18] 25.3 µM | [20] 32.9 µM
inactive: [1] | [7] | [8] | [10] | [17] | [19]

Cc1ccc(N)c(N)c1
inactive: [1] | [2] | [3] | [5] | [6] | [7] | [8] | [9] | [11] | [12] | [14] | [15] | [16] | [17] | [18] | [19] | [20]
active: [4] 4.08 µM | [10] 8.05 µM
